In PubChem BioAssay one finds z-score data, which are given here for 36 compounds.

Each structure is given as a SMILES string.
Note: test concentration not given here.

A short description of one assay: MM1S cell viability effects, profiling panel, calcein-AM fluorescence, 48 h, basal (AID 1165).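 Note: viability of MM1S multiple myeloma cells under basal unstimulated conditions.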 The following applies: higher = more signal.
With `COc1ccc(O[C@H]2C=C[C@@H](c3ccccc3)O[C@@H]2COC(=O)CCC(C)=NOC[C@@H](C)[C@H](OCc2ccccc2)C(C)C)cc1`, the z-score is -0.0358. For the compound `O=C1[C@H]2[C@H]3[C@H](O)[C@H](O)CC(=NOCc4ccccc4)[C@H]3CC[C@H]2C(=O)N1C[C@@H]1CCCO1`, the z-score is -0.306. In the case of `O=C1O[C@@H](c2ccccc2)[C@@H](c2ccccc2)N2[C@@H](c3ccc(OCCO)cc3)[C@]3(C(=O)Nc4ccc(C#CCCO)cc43)[C@@H](C(=O)N3CCCCCCC3)[C@H]12`, the z-score is 0.206.

`CCCCc1nc2c(c3c1C[C@H](C)OC3)CN(CCC(C)C)CC2`: the z-score is 0.411.

As to `O=C1C2=CC[C@H]3C(=O)N(Cc4ccc5c(c4)OCO5)C(=O)[C@H]3[C@H]2[C@H](O)[C@@H]2O[C@H]12`, the z-score was 0.351. For the compound `O=C1CCCC=C1C(O)CCOCc1ccccc1` (stereo unspecified), the z-score was -1.42.

For the compound `COCCCNC(=O)[C@]1(CCC(=O)OC(C)(C)C)N=C(c2ccc(OCCCO)cc2)O[C@@H]1c1ccccc1N=[N+]=[N-]`, the z-score was -0.744.

Regarding `COC(=O)[C@@H]1CCCN1C(=O)[C@@H](C)CO`, the z-score is -2.77.

`COc1ccc([Si](C)(C)[C@H]2[C@H](CCO)O[C@@]3(C(=O)N(Cc4cccc(NC(=O)[C@H](C)O)c4)c4ccccc43)[C@@H]2C)cc1`: the z-score is -2.63. Turning to `CCOC(=O)CCN1C(=O)[C@H]2[C@H]3[C@H](O)[C@H](O)CC(=NOC[C@@H](O)COCc4ccco4)[C@@H]3CC[C@H]2C1=O`, the z-score was 0.366. Consider `CC(CCN1CCCCc2nc(C)c(C)cc21)=NOC(C)CN1CCCCc2nc(C)c(C)cc21` (stereo unspecified), for which the z-score is -2.33. On to `COCCOC(=O)N1C(=O)[C@@]2(c3cc(C#CC4(O)CCCCCC4)ccc31)[C@H](c1ccc(OCCO)cc1)N1[C@H](c3ccccc3)[C@H](c3ccccc3)OC(=O)[C@H]1[C@@H]2C(=O)NC[C@H](O)c1ccccc1`, for which the z-score was -1.25. For `CC(C)NC(=O)[C@@]1(C)c2ccccc2C(=O)N(Cc2cc(F)cc(C(F)(F)F)c2)[C@H]1c1ccc(CO)cc1`, the z-score is -0.0517. For `O=C1[C@H]2[C@H]3[C@H](O)[C@H](O)CC(=NO[C@@H]4O[C@H](CO)[C@@H](O)[C@H](O)[C@H]4O)[C@H]3CC[C@H]2C(=O)N1Cc1ccc2c(c1)OCO2`, the z-score is -0.19. Take `O=C1[C@H]2[C@H]3[C@H](O)[C@H](O)CC(=NOCc4ccccc4)[C@H]3CC[C@H]2C(=O)N1c1cccc(Oc2ccccc2)c1`: the z-score was -0.641. Regarding `C[C@H](c1ccccc1)N1C(=O)[C@H]2[C@@H]3C(=CC[C@H]2C1=O)C(=O)[C@H]1O[C@H]1[C@H]3O`, the z-score was -3.11.

Turning to `Cc1cc2c(nc1C)CCCN2CC(C)ON=C1[C@H]2CCn3c(=O)n(-c4ccccc4)c(=O)n3[C@H]2[C@H](O)[C@@H]2O[C@H]12` (stereo partly specified), the z-score is -1.83. For `C#CCCCON=C1C[C@@H](O)[C@@H](O)[C@@H]2[C@@H]3C(=O)N([C@@H](C)c4ccccc4)C(=O)[C@@H]3CC[C@H]12`, the z-score was 0.348.

`CCOC(=O)[C@H](Cc1ccccc1)NC(=O)CCC1CC(OC(=O)NCc2ccc3c(c2)OCO3)CC2(CCCC(COC(=O)NCC(c3ccccc3)c3ccccc3)O2)O1` (stereo partly specified): the z-score was -3.38. `COCCCNC(=O)[C@@]1(C)c2ccccc2C(=O)N(Cc2ccc(OC(F)(F)F)cc2)[C@H]1c1ccc(CO)cc1`: the z-score is -0.0013.

With `CC(=O)O[C@H]1C2=C(C(=O)[C@@H]3O[C@@H]31)[C@H]1C(C)O[C@@H]2[C@@]23C(=O)[C@@H]4O[C@@H]4[C@@H](O)C2=CO[C@H](C)[C@@H]13` (stereo partly specified), the z-score is -3. With `COCCOC(=O)N1C(=O)[C@@]2(c3cc(C#CCNC(N)=O)ccc31)[C@H](c1ccc(O)cc1)N1[C@H](c3ccccc3)[C@H](c3ccccc3)OC(=O)[C@H]1[C@@H]2C(=O)N1CCCCCCC1`, the z-score is -0.441. Same read-out and setting: the same measure for `CC(=O)OC[C@H]1O[C@H](CCON=C(C)CCC(=O)OC[C@H]2O[C@H](C#Cc3ccccc3)C=C[C@@H]2Oc2ccc(C)cc2)C=C[C@@H]1OC(C)=O`: -2.77; for `O=C1[C@H]2[C@H]3[C@H](O)[C@H](O)CC(=NOC[C@@H](O)COCc4ccco4)[C@H]3CC[C@H]2C(=O)N1c1cccc(Oc2ccccc2)c1`: 0.511.

`CC(C)(C)N1C(=O)[C@H]2[C@H]3[C@H](O)[C@H](O)CC(=NO[C@@H]4O[C@H](CO)[C@@H](O)[C@H](O)[C@H]4O)[C@@H]3CC[C@H]2C1=O`: the z-score is -0.739.

A short description of the next assay: basal RPMI8226 viability, no added stimulus, profiling panel, cell-based, calcein-AM fluorescence, 48 h, PK04 Diversity Set (AID 1166).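 Note: cells grown under basal conditions without added stimulus.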 The conditions noted are these: RPMI8226 myeloma viability, higher = more signal.
In the case of `CO[C@H]1COC(=O)[C@@H]2CCCN2C(=O)CC=C[C@@H](C)[C@H](OC)COC(=O)CC=C[C@@H]1C`, the z-score was 0.84. Same read-out and setting: the same measure for `CC(C)CON=C1C[C@@H](O)[C@@H](O)[C@@H]2[C@@H]3C(=O)N([C@@H](C)c4ccccc4)C(=O)[C@@H]3CC[C@H]12`: 0.933; for `O=C1[C@H]2[C@H]3[C@H](O)[C@H](O)CC(=NOC[C@@H](O)COCc4ccco4)[C@@H]3CC[C@H]2C(=O)N1c1ccc(F)cc1F`: -1.11; for `CO[C@@H]1COC(=O)CCC[C@@H](C)[C@H](OC)COC(=O)CCC[C@H]1C`: 0.239. For `C=CC[C@@H]1C=C[C@H](ON=C[C@@H](OC)[C@H](C)C=CCC(=O)OC)[C@@H](CO)O1`, the z-score was -0.939.

For `CCCC[C@@H](O)C1=C(C)C[C@H]2C(=O)N(Cc3ccccc3)C(=O)[C@H]2[C@H]1CO`, the z-score was 1.09. For the compound `CC(CCN1CCc2nc(-c3ccccc3)c(-c3ccccc3)cc2C1)=NO[C@H](C)c1cn([C@@H]2COC[C@H]2O)nn1`, the z-score is -0.283. For `CC(C)[C@H](NC(=O)OC(C)(C)C)[C@@H](O)CC(=O)OC(C)(C)C`, the z-score was -0.229. In the case of `CCOC(=O)C[C@H]1[C@H](OC(=O)c2ccc(C(=O)c3ccccc3)cc2)[C@@H](NC(=O)c2ccc(-c3ccccc3)cc2)c2cc(OCCCO)ccc2N1C(=O)c1ccc2ccccc2n1`, the z-score was 1.08. Turning to `CCCNC(=O)OC[C@H]1O[C@H](CCON=C[C@@H](OC)[C@H](C)C=CCC(=O)OC)C=C[C@@H]1Oc1ccc(OC)cc1`, the z-score was 0.122. As to `CCOC(=O)CCN1C(=O)[C@H]2[C@H]3[C@H](O)[C@H](O)CC(=NNC(=O)OCc4ccc(OC)cc4)[C@@H]3CC[C@H]2C1=O`, the z-score was 0.0819. Turning to `COc1ccc(O[C@H]2C=C[C@@H](c3ccccc3)O[C@@H]2COC(=O)CCC(C)=NOC[C@@H](C)[C@H](OCc2ccccc2)C(C)C)cc1`, the z-score was -1.02. For `O=C1[C@H]2[C@H]3[C@H](O)[C@H](O)CC(=NOCc4ccccc4)[C@H]3CC[C@H]2C(=O)N1C[C@@H]1CCCO1`, the z-score was 0.422. As to `O=C1O[C@@H](c2ccccc2)[C@@H](c2ccccc2)N2[C@@H](c3ccc(OCCO)cc3)[C@]3(C(=O)Nc4ccc(C#CCCO)cc43)[C@@H](C(=O)N3CCCCCCC3)[C@H]12`, the z-score is 0.269. For the compound `CCCCc1nc2c(c3c1C[C@H](C)OC3)CN(CCC(C)C)CC2`, the z-score was -1.35. With `O=C1C2=CC[C@H]3C(=O)N(Cc4ccc5c(c4)OCO5)C(=O)[C@H]3[C@H]2[C@H](O)[C@@H]2O[C@H]12`, the z-score is -0.196. Same read-out and setting: the result for `O=C1CCCC=C1C(O)CCOCc1ccccc1` (stereo unspecified) reads 0.452; that for `COCCCNC(=O)[C@]1(CCC(=O)OC(C)(C)C)N=C(c2ccc(OCCCO)cc2)O[C@@H]1c1ccccc1N=[N+]=[N-]`, -0.387. As to `COC(=O)[C@@H]1CCCN1C(=O)[C@@H](C)CO`, the z-score was -0.57. Take `COc1ccc([Si](C)(C)[C@H]2[C@H](CCO)O[C@@]3(C(=O)N(Cc4cccc(NC(=O)[C@H](C)O)c4)c4ccccc43)[C@@H]2C)cc1`: the z-score is -4.36. Regarding `CCOC(=O)CCN1C(=O)[C@H]2[C@H]3[C@H](O)[C@H](O)CC(=NOC[C@@H](O)COCc4ccco4)[C@@H]3CC[C@H]2C1=O`, the z-score was 0.557.

Regarding `CC(CCN1CCCCc2nc(C)c(C)cc21)=NOC(C)CN1CCCCc2nc(C)c(C)cc21` (stereo unspecified), the z-score is -0.696. As for `COCCOC(=O)N1C(=O)[C@@]2(c3cc(C#CC4(O)CCCCCC4)ccc31)[C@H](c1ccc(OCCO)cc1)N1[C@H](c3ccccc3)[C@H](c3ccccc3)OC(=O)[C@H]1[C@@H]2C(=O)NC[C@H](O)c1ccccc1`, the z-score is -1.84. As to `CC(C)NC(=O)[C@@]1(C)c2ccccc2C(=O)N(Cc2cc(F)cc(C(F)(F)F)c2)[C@H]1c1ccc(CO)cc1`, the z-score is 0.223. On to `O=C1[C@H]2[C@H]3[C@H](O)[C@H](O)CC(=NO[C@@H]4O[C@H](CO)[C@@H](O)[C@H](O)[C@H]4O)[C@H]3CC[C@H]2C(=O)N1Cc1ccc2c(c1)OCO2`, for which the z-score is 0.0119. The same measure, in the same setting: the same measure for `O=C1[C@H]2[C@H]3[C@H](O)[C@H](O)CC(=NOCc4ccccc4)[C@H]3CC[C@H]2C(=O)N1c1cccc(Oc2ccccc2)c1`: 0.907. For `C[C@H](c1ccccc1)N1C(=O)[C@H]2[C@@H]3C(=CC[C@H]2C1=O)C(=O)[C@H]1O[C@H]1[C@H]3O`, the z-score was -3.94. For the compound `Cc1cc2c(nc1C)CCCN2CC(C)ON=C1[C@H]2CCn3c(=O)n(-c4ccccc4)c(=O)n3[C@H]2[C@H](O)[C@@H]2O[C@H]12` (stereo partly specified), the z-score was -0.0008. In the case of `C#CCCCON=C1C[C@@H](O)[C@@H](O)[C@@H]2[C@@H]3C(=O)N([C@@H](C)c4ccccc4)C(=O)[C@@H]3CC[C@H]12`, the z-score was -1.39. For the compound `CCOC(=O)[C@H](Cc1ccccc1)NC(=O)CCC1CC(OC(=O)NCc2ccc3c(c2)OCO3)CC2(CCCC(COC(=O)NCC(c3ccccc3)c3ccccc3)O2)O1` (stereo partly specified), the z-score is -3.61. Take `COCCCNC(=O)[C@@]1(C)c2ccccc2C(=O)N(Cc2ccc(OC(F)(F)F)cc2)[C@H]1c1ccc(CO)cc1`: the z-score was 0.125.

Consider `CC(=O)O[C@H]1C2=C(C(=O)[C@@H]3O[C@@H]31)[C@H]1C(C)O[C@@H]2[C@@]23C(=O)[C@@H]4O[C@@H]4[C@@H](O)C2=CO[C@H](C)[C@@H]13` (stereo partly specified), for which the z-score was -2.64. The same measure, in the same setting: the same measure for `COCCOC(=O)N1C(=O)[C@@]2(c3cc(C#CCNC(N)=O)ccc31)[C@H](c1ccc(O)cc1)N1[C@H](c3ccccc3)[C@H](c3ccccc3)OC(=O)[C@H]1[C@@H]2C(=O)N1CCCCCCC1`: 0.0294; for `CC(=O)OC[C@H]1O[C@H](CCON=C(C)CCC(=O)OC[C@H]2O[C@H](C#Cc3ccccc3)C=C[C@@H]2Oc2ccc(C)cc2)C=C[C@@H]1OC(C)=O`: -2.73. For `O=C1[C@H]2[C@H]3[C@H](O)[C@H](O)CC(=NOC[C@@H](O)COCc4ccco4)[C@H]3CC[C@H]2C(=O)N1c1cccc(Oc2ccccc2)c1`, the z-score is 0.977. Take `CC(C)(C)N1C(=O)[C@H]2[C@H]3[C@H](O)[C@H](O)CC(=NO[C@@H]4O[C@H](CO)[C@@H](O)[C@H](O)[C@H]4O)[C@@H]3CC[C@H]2C1=O`: the z-score was -0.666.
